CF NFkB block = inhibitors of PAF-induced NF-kB signaling, primary screen, cell-based, GFP fluorescence, uHTS; KKLEB NF-kB-GFP reporter, GFP fluorescence overnight; inhibition, % at 5 µM; actives 0.86% (n = 360,000);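 active = at least 50% inhibition at 5 µM, scaled per plate between neutral and stimulator controls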;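 note: PAF is a Pseudomonas aeruginosa culture filtrate used as stimulus; plate controls were PAF-stimulated DMSO wells for no effect and unstimulated DMSO wells for full effect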
TWEAK-Fn14 inh = inhibitors of TWEAK-Fn14 signaling, primary screen, luciferase reporter cells, uHTS. TWEAK-stimulated Fn14 reporter cells, luciferase luminescence, 8 h. inhibition, % at 10 µM. actives 2% (n = 360,000); in the data active = inhibition above about 50%
Peg3 promoter = Peg3 promoter-driven luciferase inhibitors, primary screen, cell-based, HeLa, luciferase luminescence | HeLa PEG-Prom luciferase reporter, overnight | AID 588405, 2011 | inhibition, % at 20 µM | actives 1.7% (n = 360,000);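 active = inhibition of at least 50% at 20 µM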
TROY signal inh = inhibitors of TROY-driven NF-kB signaling, primary screen, Q293 LMP1-TROYcd cells, NF-kB luciferase, uHTS; actives 0.98% (n = 360,000); Q293 LMP1-TROYcd NF-kB luciferase reporter, 4 h; inhibition, % at 10 µM; AID 1347056, 2019;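 active = compounds whose plate-normalised and pattern-corrected inhibition of the luciferase reporter signal at the single screening dose is 50% or more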
KKLEB cytotox = cytotoxicity in KKLEB CF airway cells, primary screen, cytotoxicity control for CF NF-kB inhibitor project, cell-based, uHTS, fluorescence assay plates. AID 602141, 2011. KKLEB CF airway cells viability, ATPlite luminescence, overnight; hits give low values; cells stimulated with P. aeruginosa culture filtrate. actives 0.36% (n = 360,000). activity change (cytotoxicity), % at 5 µM;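 active = corrected activity change at or below -50% at 5 µM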
HIF-2a inh = HIF-2a reporter inhibitors, primary screen, luminescence, 786-0 RCC cells. 786-0 RCC cells HIF-2a reporter, luciferase luminescence, overnight. inhibition, % at 18.8 µM. actives 0.72% (n = 360,000);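 active = inhibition of the luminescence signal of 40% or more relative to plate controls, in a single-dose primary screen at 18.75 µM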
* marks the source's active call; other numbers are inactive results; x = no result shown. The list is not random: actives were taken first. Their share in the collection is about 4%.

SMILES | CF NFkB block | TWEAK-Fn14 inh | Peg3 promoter | TROY signal inh | KKLEB cytotox | HIF-2a inh
COCCCN1C(=O)C(CC(=O)NC2CC2)CC(C(=O)N(C(C)C)C(C)C)=C1C (configuration not stated) | -7 | -29 | 3 | -20 | 0 | 8
Cc1ccc2c(c1)sc1nc(=O)n(-c3ccc(Cl)cc3)c(=O)n12 | 15 | -33 | -135 | -71 | -2 | -15
COC(=O)c1cc(S(=O)(=O)NCC2CCN(Cc3cc(C)ccc3C)CC2)c[nH]1 | -32 | -3 | 5 | -5 | 11 | 7
Cc1ccc(-c2nc3cc(C)ccc3o2)cc1 | -4 | 84* | -156 | 65* | -23 | -69
CC1=C/C(=N\Nc2ccccc2[N+](=O)[O-])CC(C)(C)C1 | 4 | 12 | -15 | 58* | 5 | -11
COc1ccc(C)cc1S(=O)(=O)NCc1ccccn1 | -23 | -12 | 6 | -3 | 6 | 4
CC(C)=CCC/C(C)=C/CNC(=O)C[C@H]1C[C@H](C(=O)N2CCOCC2)[C@@]2(C)c3[nH]c4ccc(Cl)cc4c3CCN2C1=O | 29 | 51* | 56* | 51* | -14 | -23
CC(C)(C)OC(=O)N[C@@H](Cc1ccccc1)C(=O)N[C@@H](CO)[C@H](O)[C@@H]1C[C@@H]1C(=O)NC1CCCCC1 | 2 | 0 | -6 | 17 | -7 | 7
O=C(NNc1c2ccccc2nc2ccccc12)c1ccc(O)cc1O | -125 | -35 | -15 | -37 | -5 | -50
CC(C)Oc1cc(F)ccc1-c1cc(C(=O)Nc2cccc(C(F)(F)F)c2)[nH]n1 | 15 | 70* | 38 | 55* | -6 | -18
Cc1cc(C)c2c(=O)n3c(nc2c1)C(Cc1ccccc1)NC(=O)c1cc2ccccc2cc1-3 (configuration not stated) | 74* | -12 | -2 | 6 | -63* | -5
Cc1ccc(S(=O)(=O)N2CCOCC2)cc1NC(=O)CSCc1c(C)noc1C | -8 | -18 | -2 | -15 | 0 | 3
COc1ccc(NC(=O)CN(C)C(=O)c2cccc(S(=O)(=O)N3CCN(Cc4ccccc4)CC3)c2)cc1 | -16 | 31 | -7 | 7 | 3 | 5
O=C(CSc1nc2cc(Cl)ccc2s1)N1CCN(C(=O)c2ccco2)CC1 | -4 | 4 | 7 | -5 | -2 | 22
O=C(NCCCl)Nc1ncn[nH]1 | -5 | 7 | 100* | -4 | -11 | -4
Cc1ccc(C2=N/C(=C\c3cccc(F)c3)C(=O)O2)cc1 | -12 | 8 | -1 | 2 | 1 | 12
O=C(NCc1ccc(Cl)c(Cl)c1)c1cc(C2CCCCN2C(=O)CCc2ccccc2)on1 (configuration not stated) | -11 | 30 | 12 | 5 | 0 | 11
CC(C)(C)Nc1ncnc2sc(-c3ccccc3)cc12 | 3 | 71* | -11 | 50 | -10 | -67
NC(=O)c1ccsc1NC(=O)c1ccc(S(=O)(=O)N2CCCc3ccccc32)cc1 | 32 | 92* | 20 | 61* | -16 | -55
Cc1c2ccccc2c(C)c2c1ccc1ccccc12 | 0 | -1 | 69* | -74 | 14 | -68

High-throughput results from PubChem.
